Reference: PubChem BioAssay AID1986 (Sanford-Burnham Center for Chemical Genomics, 2009)
Several values for one entry are separate records, joined by “and”; a condition that tells them apart may be missing. Identical values can stand only once. Among all 290,000 compounds or so, about 890 (0.31%) were called active. Cut-off read from the data, not from the text of the source: active = inhibition mostly above about 52% (no sharp cut-off); inactive = mostly below about 76%. The entries come from a sample that favours actives as a whole. A structure can be active in one record and inactive in another.

Test: inhibitors of HIV fusion peptide binding, primary screen, biochemical, uHTS, fluorescence dequenching (AID 1986)
Conditions: cell-free peptide binding, 30 min, stronger effect = higher value
[1] = measured here: repeat confirmation average inhibition, at 18.6 µM

CSc1nc(=O)n2cccc(C)c2n1
inhibition (at 20 µM): 3.1% (inactive)

O=C(O)c1cc(-c2ccco2)nc2ccc(Br)cc12
inhibition (at 20 µM): 51.2% (inactive) and 65% (active) | inhibition [1]: 11.6%

Cc1cc[n+](-c2nc3ccccc3nc2[N-]S(=O)(=O)c2ccccc2)cc1
inhibition (at 20 µM): 12.1% (inactive)

COc1ccc2c3c(cccc13)OC2=O
inhibition (at 20 µM): -1.2% (inactive)

CCC1(c2ccccc2)NC(=O)N(CC(=O)Nc2ccc(S(N)(=O)=O)cc2)C1=O (configuration not stated)
inhibition (at 20 µM): 1.2% (inactive)

O=S(=O)([N-]c1nc2ccccc2nc1-[n+]1ccc(-c2ccncc2)cc1)c1ccccc1
inhibition (at 20 µM): 83.2% (active)

COc1ccc2c(=O)cc(-c3ccccc3F)oc2c1
inhibition (at 20 µM): -1.9% (inactive)

O=S(=O)([N-]c1nc2ccccc2nc1-[n+]1ccc(Cc2ccccc2)cc1)c1ccc(Br)s1
inhibition (at 20 µM): 12.8% (inactive)

NC(=O)C1CCN(C(=O)CN2CCc3ccccc32)CC1
inhibition (at 20 µM): -0.5% (inactive)

CCCOc1cccc(C(=O)N/N=C/c2ccoc2)c1
inhibition (at 20 µM): 0.4% (inactive)

COCCN1C(=O)/C(=C/c2ccc(N3CCCC3)cc2C)SC1=S
inhibition (at 20 µM): 147% (inactive)

Cc1ccc(/C=C(\CCC(=O)O)c2nc3ccccc3s2)cc1[N+](=O)[O-]
inhibition (at 20 µM): 27.3% (inactive)

CCCCc1ccc(-c2csc(/C(C#N)=C/c3ccco3)n2)cc1
inhibition (at 20 µM): 49.9% (inactive)

COCCNC(=O)/C(C#N)=C/c1ccc(N2CCOCC2)o1
inhibition (at 20 µM): 15.1% (inactive)

NS(=O)(=O)c1ccc(N=Nc2ccc(O)c3ncccc23)cc1
inhibition (at 20 µM): -1.1% (inactive)

Cc1cc(-c2ccc(Cl)s2)n[nH]1
inhibition (at 20 µM): 0% (inactive)

O=C1NC(=S)S/C1=C\c1cc2ccccc2nc1N1CCCCC1
inhibition (at 20 µM): 63.6% (inactive) | inhibition [1]: 28.2%

CC(C(=O)Nc1ccc(O)cc1C(=O)O)N1C(=O)/C(=C\c2cccs2)SC1=S (configuration not stated)
inhibition (at 20 µM): 50.1% (inactive) | inhibition [1]: 46.3%

CO/N=C(\c1nonc1N)N1CCN(c2ccc(Cl)cc2[N+](=O)[O-])CC1
inhibition (at 20 µM): -0.3% (inactive)

CCOc1cc(/C=C2/C(=O)ON=C2C)ccc1O
inhibition (at 20 µM): 33.7% (inactive)

COc1ccc(Nc2ccccc2C(=O)O)cc1
inhibition (at 20 µM): 3.4% (inactive)

O=C(NCc1ccccc1Cl)NCc1ccccc1Cl
inhibition (at 20 µM): 1% (inactive)

CCOC(=O)c1sc2nc3c(SCC(=O)O)cc(C(=O)c4ccccc4O)cn3c(=O)c2c1C
inhibition (at 20 µM): 49.9% (inactive)

O=C(O)CC/C(=C\c1ccc(Cl)c([N+](=O)[O-])c1)c1nc2ccccc2s1
inhibition (at 20 µM): 13.2% (inactive)

COc1cc2[nH]c(=O)n(CCCCCC(=O)NCCc3c[nH]c4ccccc34)c(=O)c2cc1OC
inhibition (at 20 µM): 2.6% (inactive)

CCOc1cc(/C=C2/C(=O)NN(c3cccc(Cl)c3)C2=O)ccc1O
inhibition (at 20 µM): 31.4% (inactive)

O=C1S/C(=C/c2ccccc2)C(=O)N1CC(O)Cn1c2ccccc2c2ccccc21 (configuration not stated)
inhibition (at 20 µM): -0.1% (inactive)

O=C(NCC1CCCO1)C1CCN(C2CCN(Cc3ccco3)CC2)CC1 (configuration not stated)
inhibition (at 20 µM): 1.6% (inactive)

CCN1CCc2c(sc(NC(=O)C3COc4ccccc4O3)c2C(N)=O)C1 (configuration not stated)
inhibition (at 20 µM): -0.3% (inactive)

COCCSc1nnc(NC(=O)c2ccc(NC(=O)C(C)C)cc2)s1
inhibition (at 20 µM): 1.5% (inactive)

O=C(NCc1ccco1)C12CN(Cc3ccccc3)CC1C(c1cccc([N+](=O)[O-])c1)=NO2 (configuration not stated)
inhibition (at 20 µM): 0.7% (inactive)

COc1ccccc1/C=C/C=N/n1c(-c2ccncc2)n[nH]c1=S
inhibition (at 20 µM): 1.2% (inactive)

CCCCCCc1cc2cc(-c3nnc(-c4cc(OC)c(OC)c(OC)c4)o3)c(=O)oc2cc1O
inhibition (at 20 µM): 73.7% (active) | inhibition [1]: 61.9%

Cc1ccc(-n2cccc2/C=C2\C(=N)N3N=C(C(C)C)SC3=NC2=O)cc1
inhibition (at 20 µM): 49.5% (inactive)

Cc1cc2ccccn2c1C(=O)c1ccc(N/N=C/c2ccc(C(=O)O)cc2)c([N+](=O)[O-])c1
inhibition (at 20 µM): 52.9% (active)

COc1cnc(N(C)C)nc1Sc1cccc(Cl)c1
inhibition (at 20 µM): 1.2% (inactive)

CCOc1ccc(NC(=O)CN2CCN(C3c4ccccc4-c4ccccc43)CC2)cc1
inhibition (at 20 µM): 0.9% (inactive)

CCCCc1ccc(-c2csc(/C(C#N)=C\c3ccco3)n2)cc1
inhibition (at 20 µM): 58.3% (active)

O=C(CN1C(=O)/C(=C\c2ccco2)SC1=S)Nc1ccc(O)cc1C(=O)O
inhibition (at 20 µM): 75.1% (active)

COc1ccc2nc(NC(=O)Cn3cnc4c(=O)n(C)c(=O)n(C)c43)sc2c1
inhibition (at 20 µM): 4% (inactive)

COc1ccc2cc(C#N)c(N3CCOCC3)nc2c1
inhibition (at 20 µM): 2.4% (inactive)

Cc1ccc(NC(=O)COC(=O)c2ccccc2-c2nc3ccccc3s2)c(C)c1
inhibition (at 20 µM): 1.4% (inactive)

COc1cc(CO)cc(Br)c1OCC(=O)O
inhibition (at 20 µM): 0% (inactive)

COc1ccc(/C=C2/N=C(c3cccs3)OC2=O)cc1OC(C)C
inhibition (at 20 µM): 106% (active) | inhibition [1]: 100%

CS(=O)(=O)C1=NN2C(=N)/C(=C\c3ccc(OCCOc4ccccc4)cc3)C(=O)N=C2S1
inhibition (at 20 µM): 80.6% (active)

O=C1N/C(=N\S(=O)(=O)Cc2ccccc2)S/C1=C/c1cc([N+](=O)[O-])ccc1O
inhibition (at 20 µM): 69.6% (active)

CC(=O)NS(=O)(=O)c1ccc(N=c2ssc3c2-c2cc(C)ccc2NC3(C)C)cc1
inhibition (at 20 µM): 46.9% (inactive)
